# CSC inhib = cancer stem cell viability inhibitors, primary screen, luminescence; cancer stem cell-like cells viability; inhibition, % at 7.5 µM; 300,000 tested, 1.1% active; in the data active = inhibition above about 75%; tested in HMLE shEcad cells
# GRIN3A LBD mod = binders of NR3A ligand-binding domain, primary screen, biophysical, differential scanning fluorimetry, uHTS | AID 1259313, 2017 | Glutamate receptor ionotropic, NMDA 3A (GRIN3A) ligand-binding domain | NR3A LBD differential scanning fluorimetry, Tm shift; 0% = protein alone, 100% = glycine-bound protein | 340,000 tested, 2.5% active | Tm shift relative to glycine control, % at 25 µM;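 active = melting temperature shift of at least 10% of the positive control shift, at one fixed dose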
# Mdm2-MdmX inh = inhibitors of human Mdm2-MdmX association, primary screen, cell-based, luminescence, split luciferase, SaOS-2, uHTS; SaOS-2 split-luciferase Mdm2/MdmX complementation; inhibition, % at 8 µM; 330,000 tested, 3% active; AID 485346, 2010;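 active = inhibition of at least 50% at 8 µM in the primary screen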
# Target sequence (O15151 whole entry, looked up): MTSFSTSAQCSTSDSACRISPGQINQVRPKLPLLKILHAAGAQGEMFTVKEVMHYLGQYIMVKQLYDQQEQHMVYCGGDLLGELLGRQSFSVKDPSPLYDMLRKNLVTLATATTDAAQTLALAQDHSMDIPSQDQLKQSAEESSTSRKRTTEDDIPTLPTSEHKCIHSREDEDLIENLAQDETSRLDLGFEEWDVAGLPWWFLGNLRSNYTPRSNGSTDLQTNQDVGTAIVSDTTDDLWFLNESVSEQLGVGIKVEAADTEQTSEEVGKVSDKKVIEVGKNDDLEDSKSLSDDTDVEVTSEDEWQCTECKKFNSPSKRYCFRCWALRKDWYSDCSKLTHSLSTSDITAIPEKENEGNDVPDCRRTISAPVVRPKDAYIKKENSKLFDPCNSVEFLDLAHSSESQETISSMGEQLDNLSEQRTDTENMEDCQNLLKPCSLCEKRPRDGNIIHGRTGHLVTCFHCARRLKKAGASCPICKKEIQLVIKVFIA
# Target sequence (Q00987 whole entry, looked up): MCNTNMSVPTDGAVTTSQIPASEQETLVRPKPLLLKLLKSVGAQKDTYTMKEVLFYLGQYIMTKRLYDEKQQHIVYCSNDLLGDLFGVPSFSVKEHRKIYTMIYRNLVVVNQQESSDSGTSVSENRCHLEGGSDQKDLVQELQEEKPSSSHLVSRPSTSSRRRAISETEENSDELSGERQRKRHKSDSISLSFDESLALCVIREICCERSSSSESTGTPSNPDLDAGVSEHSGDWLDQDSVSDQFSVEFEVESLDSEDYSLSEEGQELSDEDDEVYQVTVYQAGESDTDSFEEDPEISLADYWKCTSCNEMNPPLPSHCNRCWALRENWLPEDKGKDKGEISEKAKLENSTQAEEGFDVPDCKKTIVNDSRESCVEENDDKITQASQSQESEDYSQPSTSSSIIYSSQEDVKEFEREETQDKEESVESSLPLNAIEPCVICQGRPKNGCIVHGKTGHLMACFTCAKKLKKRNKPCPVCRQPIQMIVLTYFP
# MPTP inh = mitochondrial permeability transition pore inhibitors, primary screen, biochemical, isolated mouse mitochondria, absorbance | Ca2+ swelling absorbance, 30 min | inhibition, % at 10 µM | 360,000 tested, 1.4% active;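 active = inhibition of 50% or more, scaled per plate between neutral and stimulator controls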;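 also: 0% = DMSO wells given calcium and 100% = 1 mM EGTA wells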
# Beta cell apopt = inhibitors of cytokine-induced beta cell apoptosis, primary screen, luminescence. INS-1E cytokine-induced death, ATP luminescence, 48 h; percent of positive-control rescue, neutral wells zero. protection from apoptosis, % (no concentration beside the values). 300,000 tested, 0.8% active. AID 435005, 2010;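 active = Every replicate reaches about 75%, or at least half do and their mean reaches it too, limit read from the data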;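 also: 0% = cytokine-treated negative control wells and 100% = positive control rescue; higher means more ATP so stronger rescue from cytokine killing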
# SKKanGAS inh = S. pyogenes SKKanGAS growth inhibitors in kanamycin, primary screen, streptokinase expression inhibitor project, SKKanGAS strain, BacTiter-Glo luminescence; 300,000 tested, 1.3% active; 6 h; inhibition, % at 7.5 µM; AID 1662, 2009;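 active = mean replicate score, as percent of positive control median, at least 50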;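 also: strain carries kanamycin resistance gene driven by streptokinase promoter and grows in 40 µg/ml kanamycin; loss of luminescence reflects streptokinase promoter inhibition or plain growth inhibition; 0% = median of DMSO wells and 100% = positive control at its reference dose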
# * hit, by the source's call; ? = inconclusive; · = not tested or not shown. Shown are actives, neighbours in structure and some others; about 6.9% of the full set was active somewhere.
SMILES,CSC inhib,GRIN3A LBD mod,Mdm2-MdmX inh,MPTP inh,Beta cell apopt,SKKanGAS inh
CCOC(=O)c1c(C)[nH]c(C(=O)C(C)OC(=O)c2cccc(OCc3c(C)noc3C)c2)c1C (stereo not drawn),7,-9,41,1,32,50*
CCOCCCNC(=O)C1(O)c2cc(Br)ccc2NC(=O)N1c1ccc(OCC)cc1 (stereo not drawn),-11,12*,9,0,-8,0
COc1ccc(-n2nc([N+](=O)[O-])c(=NCCc3ccc(OC)c(OC)c3)n2O)cc1,-7,23*,12,8,5,3
CCN(CCO)c1ccc(NC(=S)Nc2cccc(S(=O)(=O)N(C)C)c2)cc1,-4,-2,-22,0,-8,0
O=C(NC(Cc1c[nH]c2ccccc12)c1nnc2n1CCCCC2)c1ccccc1Cl (stereo not drawn),-13,11*,12,0,2,1
O=C1C2CCCN2C(=S)N1C1CCCCC1 (stereo not drawn),1,-1,15,-1,-1,0
Cc1ccc(N=Nc2ccc(O)c(P(=O)(c3ccccc3)c3ccccc3)c2)cc1,14,-3,10,23,0,50*
Cc1ccc(/C=N/NC(=O)c2cccc(S(=O)(=O)Nc3ccccc3Cl)c2)o1,-5,-2,4,-2,0,3
Cc1cccc(OCCNC(=O)c2cccc(Oc3ccc(C(F)(F)F)cc3[N+](=O)[O-])c2)c1,?,-5,6,38,1,15
O=C(NC1=NCCS1)c1sc2cc(Cl)cc(Cl)c2c1Cl,-3,20*,-11,0,7,-9
C=CCNC(=O)/C(C#N)=C\c1cc(Cl)c(O)c(OCC)c1,6,-11,·,1,1,16
O=C(Cc1cccs1)Nc1nc2c(ccc3ccccc32)s1,16,11*,23,3,5,25
Cn1c(=O)c2c(ncn2CC(=O)N2CCN(c3ccc([N+](=O)[O-])cc3)CC2)n(C)c1=O,0,18*,12,6,5,-8
Fc1ccc(N2CCN(Cc3c[nH]c4ccccc34)CC2)cc1,-3,·,9,·,91*,-6
CCCNC(=O)C1(C)CCCN(C(=O)c2cc(C)n(C(C)(C)C)n2)C1 (stereo not drawn),·,·,·,0,·,·
CC1=NN(c2nc(-c3ccc(C#N)cc3)cs2)C(=O)C1,1,-3,7,·,0,-14
Cc1sc(NC(=O)c2cc(-c3ccccc3)nc3ccccc23)c(C(N)=O)c1C,4,17*,16,-7,21,11
COc1ccc(CCNC(=O)NCCc2c[nH]c3ccccc23)cc1OC,-7,1,14,0,0,-5
Cn1nc(-c2ccc(Cl)cc2)c2cc(C(=O)NCCCN3CCCC3)sc21,82*,-3,50,-1,17,-1
Cc1ccccc1OCc1nc(-c2ccc(Br)o2)no1,11,16*,-28,1,-7,5
CSc1ccc(CNC(=O)Cn2nc(C)c3c(C)n(-c4ccc(C)cc4)nc3c2=O)cc1,19,0,49,0,-5,1
O=c1[nH]c(=O)c2cc3ccccc3nc2[nH]1,·,-1,·,-2,·,·
CCCCN(CC)CCCNC(=O)c1cn(-c2ccc(OC)cc2)c(=O)c2ccccc12,-21,-11,21,2,-2,-1
Cc1ccc(Nc2nc(-c3cccnc3)cs2)cc1C,10,-3,-265,1,-1,0
COc1ccccc1C(=O)NC(=O)COC(=O)CNC(=O)c1ccc(Cl)cc1Cl,-7,0,-5,0,-2,-7
SMILES,CSC inhib,GRIN3A LBD mod,Mdm2-MdmX inh,MPTP inh,Beta cell apopt,SKKanGAS inh
O=C(N/N=C/c1c[nH]c2ccc(Br)cc12)c1ccc2c(c1)OCO2,·,31*,20,0,·,5
Cc1ccc(-c2cc(C(=O)NCc3ccco3)no2)cc1,-5,2,-51,2,5,-19
O=C(COc1ccc(/C=N/NS(=O)(=O)c2ccccc2)cc1)Nc1cccc(Cl)c1,·,16*,9,3,-8,14
CN1CCN(c2ccc(C(=O)c3ccccc3)cc2[N+](=O)[O-])CC1,83*,-1,10,2,-6,-5
COc1ccc2sc(-c3ccc(N(C)C)cc3)c(C#CC(C)(C)O)c2c1,66,-11,26,2,-5,·
O=[N+]([O-])c1ccc(CS(=O)(=O)c2ccc(Cl)cc2)cc1,9,1,·,0,-4,2
Cc1cc(Oc2ccc(-c3ccccc3)cc2)nc(N2CCOCC2)n1,27,0,19,3,1,54*
O=C(CC1CCCC1)N1CCN(S(=O)(=O)c2cccc(Br)c2)CC1,·,·,·,9,·,·
O=C(Nc1ccc(Br)cc1)c1cccc(-n2cnnn2)c1,-8,39*,24,-2,3,-5
Cc1ccc2nc(N(CCN(C)C)C(=O)c3cc(Cl)sc3Cl)sc2c1,·,10,-20,0,3,0
CCN1C(=O)[C@H]2[C@@H](c3ccc(C)cc3)N3C(=O)N(c4cccc(F)c4)C(=O)[C@@]3(C)[C@H]2C1=O,-18,2,16,0,-1,-6
CC1(c2ccc3ccccc3c2)NC(=O)N(CC(=O)NCc2cccs2)C1=O (stereo not drawn),-10,1,5,1,-1,3
COC(=O)/C(C#N)=C/c1c(Oc2cc(C)cc(C)c2)nc2c(C)cccn2c1=O,3,13*,31,3,-2,1
COc1cc(OC)cc(C(=O)N[C@H](C(=O)Nc2c(C)n(C)n(-c3ccccc3)c2=O)C(C)C)c1,-17,-3,10,-1,-1,·
COc1ccc(C(N)=S)cc1,-8,29*,32,0,-6,5
N#CC(C#N)=C1C=CC=CN1/C(=C\c1ccco1)C(=O)c1ccc(-c2ccccc2)cc1,75*,-4,·,-2,16,·
Cc1cccc(-n2ncc3c(Nc4ccc(F)cc4)ncnc32)c1,-4,24*,-9,5,11,1
O=C(CSc1nc2c(cnn2-c2ccccc2)c(=O)[nH]1)N1N=C(c2cccs2)CC1c1ccc(F)cc1 (stereo not drawn),4,-7,-22,2,1,51*
COc1cc(/C=N/N=C(/N)c2nonc2N)cc(Br)c1OCc1ccccc1C,15,15*,35,2,1,12
CSc1nccc(N/N=C/c2ccccc2)n1,3,-12,-126,0,-7,1
CC(=O)Nc1ccc(-c2ccnc3c2CC(C(=O)NCc2cccc(Cl)c2)O3)cc1 (stereo not drawn),·,·,·,0,·,·
CC(=O)Nc1cccc(-c2cn3ccccc3n2)c1,·,0,-13,0,0,-3

# Compound activity deposited in PubChem BioAssay by several laboratories.
